Bioassay records as filed in PubChem BioAssay.
L929 necroptosis = L929 zVAD cell death inhibition; actives 0.38% (n = 220,000); AID 1377; viability rescue, % at 10 µM; L929 zVAD necroptosis rescue, ATP luminescence, 24 h; with zVAD 60 µM;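 active = activation, scaled between plate controls, above about 75%, limit read from the data; inactive = activation under that limit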;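 also: 0% = zVAD with DMSO and 100% = DMSO alone without zVAD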
TNF death inh = inhibitors of TNF-alpha induced necroptosis in Jurkat FADD-/- cells; Jurkat FADD-/- TNF necroptosis rescue, ATP luminescence, 24 h; 0 = TNF only, 100 = no-TNF cells; activation (protection from cell death), % at 10 µM; actives 0.068% (n = 220,000);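 active = activation, meaning protection from cell death, of at least 50% relative to plate controls; inactive = activation below 50%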;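 also: necroptosis triggered by 40 ng/mL TNF-alpha added together with compound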
eIF4E 4G PPI = blocks eIF4E binding to eIF4G; P63073+Q04637; actives 0.37% (n = 220,000); inhibition, % at 21.7 µM; TR-FRET eIF4E-eIF4GI(517-606) binding, 2 h;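 active = inhibition above about 30%, limit read from the data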;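 also: 0% = full FRET control wells and 100% = background wells lacking eIF4GI fragment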
Target sequence (P63073 whole entry, looked up, the tested form may be a part): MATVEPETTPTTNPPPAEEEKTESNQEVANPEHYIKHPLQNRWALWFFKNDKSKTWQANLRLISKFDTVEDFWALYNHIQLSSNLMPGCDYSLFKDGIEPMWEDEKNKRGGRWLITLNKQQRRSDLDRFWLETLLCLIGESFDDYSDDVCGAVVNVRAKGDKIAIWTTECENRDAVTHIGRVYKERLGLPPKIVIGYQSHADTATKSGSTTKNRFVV
Target sequence (Q04637 whole entry, looked up, the tested form may be a part): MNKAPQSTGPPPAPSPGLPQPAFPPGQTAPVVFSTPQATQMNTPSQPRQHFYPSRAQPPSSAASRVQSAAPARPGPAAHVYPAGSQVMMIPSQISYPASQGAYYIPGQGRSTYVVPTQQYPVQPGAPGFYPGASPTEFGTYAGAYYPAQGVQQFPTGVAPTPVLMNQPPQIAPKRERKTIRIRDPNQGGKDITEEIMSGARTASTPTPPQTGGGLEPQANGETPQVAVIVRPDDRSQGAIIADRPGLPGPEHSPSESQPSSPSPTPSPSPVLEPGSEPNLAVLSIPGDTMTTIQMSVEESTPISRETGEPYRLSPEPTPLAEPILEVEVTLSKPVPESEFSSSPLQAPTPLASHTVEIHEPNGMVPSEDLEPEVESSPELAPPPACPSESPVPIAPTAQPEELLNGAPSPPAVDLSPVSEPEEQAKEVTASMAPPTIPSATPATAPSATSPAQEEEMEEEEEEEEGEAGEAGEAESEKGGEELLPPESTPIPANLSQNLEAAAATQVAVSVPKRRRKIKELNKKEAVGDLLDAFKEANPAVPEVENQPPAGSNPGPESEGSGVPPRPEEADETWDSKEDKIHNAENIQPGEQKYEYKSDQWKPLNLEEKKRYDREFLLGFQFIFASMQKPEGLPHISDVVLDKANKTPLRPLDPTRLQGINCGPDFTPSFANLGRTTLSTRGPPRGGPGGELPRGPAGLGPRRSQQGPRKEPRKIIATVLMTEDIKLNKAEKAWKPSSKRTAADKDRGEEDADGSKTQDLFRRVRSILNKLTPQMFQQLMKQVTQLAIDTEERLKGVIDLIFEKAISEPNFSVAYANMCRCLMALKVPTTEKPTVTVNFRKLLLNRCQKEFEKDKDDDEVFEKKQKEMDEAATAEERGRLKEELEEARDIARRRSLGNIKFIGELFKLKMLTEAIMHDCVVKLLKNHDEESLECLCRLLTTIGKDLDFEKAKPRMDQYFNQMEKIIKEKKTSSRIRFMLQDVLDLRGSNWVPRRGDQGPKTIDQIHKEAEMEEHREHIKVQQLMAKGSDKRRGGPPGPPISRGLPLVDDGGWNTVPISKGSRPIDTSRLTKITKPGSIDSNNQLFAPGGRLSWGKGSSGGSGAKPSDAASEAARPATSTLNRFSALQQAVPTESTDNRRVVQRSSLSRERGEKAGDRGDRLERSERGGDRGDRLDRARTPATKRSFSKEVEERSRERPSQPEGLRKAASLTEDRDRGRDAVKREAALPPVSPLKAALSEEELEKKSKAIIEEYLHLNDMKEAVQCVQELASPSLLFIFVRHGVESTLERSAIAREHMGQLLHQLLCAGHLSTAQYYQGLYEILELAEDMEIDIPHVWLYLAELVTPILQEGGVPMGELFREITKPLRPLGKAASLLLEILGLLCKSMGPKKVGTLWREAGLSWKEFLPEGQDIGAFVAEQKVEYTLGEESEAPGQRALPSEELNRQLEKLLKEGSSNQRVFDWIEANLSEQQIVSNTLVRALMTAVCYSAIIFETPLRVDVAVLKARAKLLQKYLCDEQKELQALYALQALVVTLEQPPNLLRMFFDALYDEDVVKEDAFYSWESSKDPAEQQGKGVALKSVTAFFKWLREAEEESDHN
EBV gp42 inh = blocks Epstein-Barr virus glycoprotein 42 binding; Q1HVG2; Fluorescence polarization binding assay, mP read-out; inhibition, % (tested at 21.74 µM); actives 0.42% (n = 220,000); AID 1085; in the data active = inhibition above about 50%
zVAD necrop conf = confirmed blocker of zVAD induced death in L929 cells; shares compounds with L929 necroptosis; L929 zVAD-induced necroptosis rescue, ATP luminescence, 24 h; activation (protection from necroptosis), % at 10 µM; actives 16% (n = 760); AID 463117;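 active = mean protection from necroptosis of at least 50% over duplicate tests; inactive = mean protection below 50%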;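 also: 0% = cells with zVAD alone and 100% = vehicle cells without zVAD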
The depositor's hits bear a star. Hits are enriched below; roughly 1.2% of the tested compounds scored in any of these assays.

What do the screens show for `Cc1ccc(NC(=O)C(OC(=O)c2ccc(NC(N)=O)cc2)c2ccccc2)cc1Cl` (stereo unspecified)?
L929 necroptosis: 85*; TNF death inh: 8; eIF4E 4G PPI: 1; EBV gp42 inh: -21; zVAD necrop conf: 70*

How did CC(=O)N(C(C)=O)c1ncc2c([nH]c3ccccc32)c1C#N do in these assays?
L929 necroptosis: 87*; TNF death inh: -11; eIF4E 4G PPI: 4; EBV gp42 inh: -4; zVAD necrop conf: 44

What do the screens show for `CC(C)(C)c1ccc(/C=N/N2CCN(c3ccccn3)CC2)cc1`?
L929 necroptosis: 82*; TNF death inh: 10; eIF4E 4G PPI: 4; EBV gp42 inh: -10; zVAD necrop conf: 31

What do the screens show for `Fc1ccc(NC(=S)N2N=CCC2c2ccccc2)cc1` (stereo unspecified)?
L929 necroptosis: 82*; TNF death inh: 94*; eIF4E 4G PPI: 6; EBV gp42 inh: -27; zVAD necrop conf: 10

How did COc1ccc(/C=N/Nc2ccccn2)c(OC)c1OC do in these assays?
L929 necroptosis: 83*; TNF death inh: 27; eIF4E 4G PPI: 1; EBV gp42 inh: 2; zVAD necrop conf: 12

How did Cc1cccc(NC(=O)N(Cc2cc3cc(C)ccc3[nH]c2=O)CC2COCCO2)c1 (stereo unspecified) do in these assays?
L929 necroptosis: 3; TNF death inh: 5; eIF4E 4G PPI: 3; EBV gp42 inh: 0

What do the screens show for `O=C(OCn1ncc(Br)c(Br)c1=O)c1ccc(F)cc1`?
L929 necroptosis: 113*; TNF death inh: -24; eIF4E 4G PPI: -10; EBV gp42 inh: -2; zVAD necrop conf: 136*

How did CC(C)c1ccc2[nH]c3nc(SCC(=O)N4CCOCC4)nnc3c2c1 do in these assays?
L929 necroptosis: 4; TNF death inh: 0; eIF4E 4G PPI: 1; EBV gp42 inh: -6

What do the screens show for `CCn1c2ccccc2c2cc(NC(=O)COC(=O)c3cc(Cl)c(N)cc3OC)ccc21`?
L929 necroptosis: 2; TNF death inh: -2; eIF4E 4G PPI: 6; EBV gp42 inh: -33

Results for COc1ccc(S(=O)(=O)Nc2ccc(-n3cccc3)cc2)cc1 ?
L929 necroptosis: 1; TNF death inh: 7; eIF4E 4G PPI: 2; EBV gp42 inh: 6

How did CC(C)(C)n1nc(-c2ccc(F)cc2)c2c(N)ncnc21 do in these assays?
L929 necroptosis: 79*; TNF death inh: 3; eIF4E 4G PPI: -1; EBV gp42 inh: 5; zVAD necrop conf: 41

How did CC(=O)Nc1ccc(Nc2ncc([N+](=O)[O-])c(Nc3ccc(NC(C)=O)cc3)n2)cc1 do in these assays?
L929 necroptosis: 90*; TNF death inh: -11; EBV gp42 inh: -9; zVAD necrop conf: 26

How did O=[N+]([O-])c1ccc(NCc2ccc(Cl)cc2)nc1 do in these assays?
L929 necroptosis: 1; TNF death inh: 47; eIF4E 4G PPI: 1; EBV gp42 inh: -7

How did O=C(NCCO)c1ccc2nc(-c3ccco3)c(-c3ccco3)nc2c1 do in these assays?
L929 necroptosis: -1; TNF death inh: -3; eIF4E 4G PPI: 6; EBV gp42 inh: -4

What do the screens show for `CC(C)(C)c1cc(C(=O)NNC(=O)c2ccc(Cl)cc2)no1`?
L929 necroptosis: 0; TNF death inh: 1; eIF4E 4G PPI: 2; EBV gp42 inh: 7

How did O=C(Cc1ccc(-n2cnnn2)cc1)NC12CC3CC(CC(C3)C1)C2 do in these assays?
L929 necroptosis: 86*; TNF death inh: 0; eIF4E 4G PPI: -1; EBV gp42 inh: -17; zVAD necrop conf: 35

Results for CC(C)CCn1c(Sc2nc3ccccc3o2)nc2c1c(=O)[nH]c(=O)n2C ?
L929 necroptosis: 0; TNF death inh: -13; eIF4E 4G PPI: 4; EBV gp42 inh: -8

What do the screens show for `O=c1oc2ccccc2nc1/C=C(\O)c1ccccc1`?
L929 necroptosis: 68; TNF death inh: 23; eIF4E 4G PPI: 5; EBV gp42 inh: 1

What do the screens show for `C#CCn1c(=O)cc(C)c2ccccc21`?
L929 necroptosis: 1; TNF death inh: 1; eIF4E 4G PPI: 1; EBV gp42 inh: -7

What do the screens show for `COC(=O)c1ccc(CSc2nc3ccc(S(=O)(=O)N4CCOCC4)cc3[nH]2)cc1`?
L929 necroptosis: 0; TNF death inh: 0; eIF4E 4G PPI: 0; EBV gp42 inh: -8

How did CC(=O)c1c(C)[nH]c(C(=O)OCc2c(F)cccc2Cl)c1C do in these assays?
L929 necroptosis: 1; TNF death inh: -1; eIF4E 4G PPI: 3; EBV gp42 inh: -14
